Screening data deposited in PubChem by several laboratories.
CYP2C9 inhib: blocks human cytochrome P450 2C9; CYP2C9 Supersomes, luciferin-H conversion, luminescence; AID 777; inhibition, % at 5 µM; 20% of 96,000 active; P11712;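 active = blocking of liver enzyme CYP2C9 beyond about 50% at 5 µM, limit read from the data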
Target sequence (P11712 whole entry, looked up): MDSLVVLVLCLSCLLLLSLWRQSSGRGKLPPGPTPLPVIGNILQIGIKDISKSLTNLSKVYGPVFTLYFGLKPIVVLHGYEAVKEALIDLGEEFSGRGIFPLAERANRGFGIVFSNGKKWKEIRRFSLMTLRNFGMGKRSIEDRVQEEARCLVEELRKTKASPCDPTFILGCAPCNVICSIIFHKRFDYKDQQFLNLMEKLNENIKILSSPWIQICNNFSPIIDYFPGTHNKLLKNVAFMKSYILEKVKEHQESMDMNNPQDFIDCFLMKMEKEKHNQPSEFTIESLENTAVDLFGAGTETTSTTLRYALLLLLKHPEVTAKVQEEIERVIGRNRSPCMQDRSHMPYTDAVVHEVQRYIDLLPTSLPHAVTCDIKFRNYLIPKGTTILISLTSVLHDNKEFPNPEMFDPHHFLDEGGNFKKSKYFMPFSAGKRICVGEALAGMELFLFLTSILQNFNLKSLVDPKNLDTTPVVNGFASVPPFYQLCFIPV
PostGolgi yeast: growth inhibition of a yeast mutant, post-Golgi transport screen; post-Golgi transport phenotypic cell assay; inhibition, % at 10 µM; 0.9% of 98,000 active; AID 739;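 note: yeast cells grown in 1536-well plates; yeast grown about 18 h at 30C before absorbance read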
CYP2C19 activ: activators of human cytochrome P450 2C19; P33261; recombinant CYP2C19, luciferin-H EGE luminescence; active compounds read high; 0 = fully inhibited enzyme, 1 = untreated enzyme; activation factor at 5 µM; 96,000 tested, under 10 active;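 active = activation factor of at least 2 at 5 µM in the primary screen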;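 note: 0 = wells with 2.5 mM tranylcypromine and 1 = vehicle-only wells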
PostGolgi ctrl: inhibits growth of the yeast control strain | AID 738 | efflux-deficient yeast background strain, growth absorbance A615, 16 h | 5% of 98,000 active | inhibition, % at 10 µM
CYP2C9 act: CYP2C9 (human) activation | recombinant CYP2C9, luciferin-H conversion, luminescence; active compounds read high; factor 1 = untreated enzyme, 0 = blocked | 1.4% of 96,000 active | activation factor at 5 µM | P11712;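 active = activation factor of 2 or more for CYP2C9 at a 5 µM dose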;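 note: 0 = sulfaphenazole-blocked wells and 1 = vehicle-only wells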
CYP2C19 inh: inhibitors of human CYP2C19 | P33261 | CYP2C19 Supersomes, luciferin-H EGE luminescence, 30 min | inhibition, % at 5 µM | 21% of 96,000 active | AID 778;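 active = CYP2C19 inhibition above a set limit at 5 µM in the primary screen, cut at about 50% in these data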;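 note: plate controls were negative control wells for no effect and 2.5 mM tranylcypromine positive control for full effect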
Starred values were filed as active, the others as inactive; . = no result shown. Rows were chosen to be rich in hits. Some 32% of all compounds tested hit in one or more screens of this group. Cut-off read from the data, not from the text of the source, unless noted: active = inhibition above about 30%; inactive = the rest.

SMILES | CYP2C9 inhib | PostGolgi yeast | CYP2C19 activ | PostGolgi ctrl | CYP2C9 act | CYP2C19 inh
O=C(COc1ncnc2scc(-c3ccc(Cl)cc3)c12)NCc1ccco1 | 16 | -5 | 0.7 | 16 | 0.8 | 26
O=C(CCCCn1c(=O)[nH]c2ccsc2c1=O)NCc1ccc2c(c1)OCO2 | 60* | -1 | 0.9 | 4 | 0.4 | 11
O=C(c1ccc(S(=O)(=O)N2CCC(c3nc4ccccc4s3)CC2)cc1)N1CCOCC1 | -3 | . | 1.1 | . | 1 | -9
Cc1c(C(=O)NCCCN2CCOCC2)sc2nc(-c3ccccc3)cn12 | . | 6 | . | 4 | . | .
O=C(Nc1ccc(S(=O)(=O)N2CCCc3ccccc32)cc1)C1CCCO1 (stereo not drawn) | 65* | 6 | 0.4 | 27 | 0.3 | 60*
COc1ccc(-c2cn(-c3ccc(C)cc3)c(=O)n2CC(=O)Nc2ccc(OC)cc2OC)cc1 | 17 | 10 | 0.9 | 17 | 0.8 | 10
O=C(CCN1CCCCCC1)Nc1cccc(F)c1 | 2 | 3 | 1.2 | 4 | 1 | -21
CCCCN(Cc1ccccc1)C(=O)C1CCCN(S(=O)(=O)c2cnc[nH]2)C1 (stereo not drawn) | 36 | 0 | 0.4 | 2 | 0.6 | 63*
COc1ccc2ccccc2c1C(O)c1nccn1C (stereo not drawn) | 41 | 2 | 0.7 | 4 | 0.6 | 28
Nn1c(SCC(=O)Nc2ccc3c(c2)OCO3)nnc1-c1ccc(Cl)cc1 | 4 | -6 | 1.1 | -3 | 1 | -13
CC1=CC(C)(C)NC(=S)N1c1cccc(C)c1 | 6 | -4 | 0.6 | 2 | 0.9 | 44
COc1ccc(C)cc1S(=O)(=O)N1CCC(C(=O)NCCC2=CCCCC2)CC1 | -212 | -9 | 0.6 | -1 | 3.1* | 36
CCCNC(=O)c1c(N)n(-c2cc(OC)cc(OC)c2)c2nc3ccccc3nc12 | 70* | -7 | 0.7 | 27 | 0.3 | 31
CC(=O)c1c(C)[nH]c(C(=O)CSc2nnc(-c3cccs3)n2Cc2ccccc2)c1C | 72* | -3 | 0.3 | 12 | 0.3 | 73*
CN(CC(=O)NCc1ccncc1)S(=O)(=O)c1ccccc1 | 83* | 3 | 0.1 | -8 | 0.2 | 94*
O=c1[nH]c(=O)n(Cc2ccco2)c2c1C(C(F)(F)F)(C(F)(F)F)N=C(Cc1ccccc1)N2 | 76* | 1 | 0.7 | -7 | 0.2 | 33
CCCCn1nc2cc(C(=O)NCc3ccc4c(c3)OCO4)ccc2c1OCC | 66* | 2 | 0.4 | 21 | 0.3 | 59*
CCN1CCN(C(=O)Nc2ccc(Cc3ccc(NC(=O)N4CCN(CC)CC4)cc3)cc2)CC1 | -5 | 9 | 1.1 | 0 | 1 | -7
O=C(NCc1ccc(Cl)cc1)c1cccnc1 | 8 | 18 | 0.3 | 0 | 0.9 | 66*
O=C(NC1CCCCC1)c1cccnc1C(=O)O | -2 | 3 | 0.9 | -3 | 1 | 6
COC(=O)C(C)Oc1ccc2c3c(c(=O)oc2c1)CCCCC3 (stereo not drawn) | 82* | 9 | 0.3 | 9 | 0.2 | 75*
O=c1c(-c2ccnn2-c2cccc(Cl)c2)cnc2n1CCS2 | 46 | -8 | 0.1 | 5 | 0.5 | 91*
O=C1Cc2ccccc2C(=O)N1Cc1ccccc1 | 26 | 2 | 0.2 | 5 | 0.7 | 85*
COc1ccccc1N1CCN(C(=O)c2ccc(NC(C)=O)cc2)CC1 | -4 | 5 | 1 | 4 | 1 | -5
CCOCCCNC(=S)NNC(=O)CCn1nc(C)c(Br)c1C | -6 | 1 | 0.7 | 14 | 1.1 | 34
SMILES | CYP2C9 inhib | PostGolgi yeast | CYP2C19 activ | PostGolgi ctrl | CYP2C9 act | CYP2C19 inh
N#Cc1c(-c2ccccc2)nc(N2CCCCCC2)[nH]c1=O | 17 | -2 | 0.9 | -2 | 0.8 | 11
N#CCc1nnc2n1-c1ccccc1CCC2 | 9 | 2 | 0.8 | 9 | 0.9 | 16
C=CCOc1ccc2c(c1)c(S(=O)(=O)c1ccc(C)cc1)cn2COC | 37 | 2 | 0.1 | 29 | 0.6 | 89*
COc1ccccc1N1CCN(C(=O)c2ccncc2)CC1 | 86* | -3 | 0 | -3 | 0.1 | 100*
CC1=CC(c2ccccc2)n2nc(NS(=O)(=O)c3ccc(C)cc3)nc2N1 (stereo not drawn) | 24 | 24 | 1.1 | -1 | 0.8 | -8
CCn1c(C2CC(=O)N(c3ccc(C)c(C)c3)C2)nc2ccccc21 (stereo not drawn) | 31 | . | 0.5 | . | 0.7 | 53*
CCOC(=O)N1CCN(S(=O)(=O)c2cccs2)CC1 | 24 | 0 | 0.4 | 3 | 0.8 | 57*
C/C(N)=C(/C#N)C(=O)COC(=O)C(NS(=O)(=O)c1ccc(Cl)cc1)C(C)O (stereo not drawn) | 16 | 1 | 0.9 | 8 | 0.8 | 14
COc1ccc(OCCC(=O)Nc2cc(C)on2)cc1 | 29 | 4 | 0.4 | 11 | 0.7 | 63*
N#Cc1cc2c(=O)n3ccccc3nc2n(CCCn2ccnc2)c1=N | 78* | 2 | 0.3 | 5 | 0.2 | 71*
COCCn1c(COc2ccc(C)cc2)nc2ccccc21 | 30 | -7 | 0.3 | 15 | 0.7 | 65*
CCOC(=O)C1CCN(C=Nc2cc(C)on2)CC1 | -6 | 11 | 1.2 | 7 | 1.1 | -15
O=C1Nc2ccc(Br)cc2C1=Nc1ccc(-c2nnc3n2CCCCC3)cc1 | -39 | -3 | 1.3 | -5 | 1.4 | -30
CC(C)c1ccc(NC(=O)C(c2ccccc2)N2CCC3(CC2)OCCO3)cc1 (stereo not drawn) | 6 | -1 | 0.8 | 11 | 0.9 | 23
NC(=O)CSc1nc(N)c2c3c(sc2n1)CCCCC3 | 35 | 6 | 0.3 | 31* | 0.7 | 67*
COc1ccc(Cl)cc1NC(=O)/C=C\C(=O)O | -8 | -6 | 1.1 | 13 | 1.1 | -15
CSc1nnc(-c2sc3cc(C(F)(F)F)cnc3c2-c2cccnc2)n1C | 33 | 1 | 0.7 | -4 | 0.7 | 31
CCCc1nnc(NC(=O)Cn2c(=O)oc3ccccc32)s1 | 54* | 13 | 0.6 | 13 | 0.5 | 39
CCCN(CCC)S(=O)(=O)c1ccc(C(=O)N2CCCc3ccccc32)cc1 | 86* | 4 | 0.8 | 18 | 0.1 | 21
CCC(C)(C(=O)NC1CCCC1)N(C(=O)c1cnccn1)c1c(C)n(C)n(-c2ccccc2)c1=O (stereo not drawn) | -12 | 25 | 1.1 | 1 | 1.1 | -14
O=C(CSc1nnc(-c2cc3ccccc3cc2O)n1Cc1ccco1)N1CCc2ccccc2C1 | 81* | 2 | 0.4 | 80* | 0.2 | 57*
COc1ccc(C2C(=O)N(CCc3ccccc3)CC(=O)N2C2CCCCC2)cc1 (stereo not drawn) | 30 | -6 | 0.9 | 20 | 0.7 | 14
O=C(c1cccs1)N1N=C(c2ccccc2)CC1c1ccccc1 (stereo not drawn) | 95* | 1 | 0.3 | 69* | 0.1 | 68*
CCOC(=O)c1sc(NC(C)=O)c(C(=O)OCC)c1C | 24 | -5 | 0.7 | 2 | 0.8 | 27
COc1ccc(C(=O)NCC23C=CC(O2)C2C(=O)N(Cc4ccccc4)C(=O)C23)cc1 (stereo not drawn) | 34 | -6 | 0.4 | 0 | 0.7 | 62*
